PubChem BioAssay AID1851 (National Center for Advancing Translational Sciences (NCATS), 2009)
The whole screen tested about 16,000 compounds, of which about 4,000 (25%) were called active. Roughly 26% stayed inconclusive and do not appear here. Calls follow the shape of the dose curve; as a rule, active = well fitted curve in the direction sought with a large enough effect; inconclusive = small, poorly fitted or top-dose-only effect, or effect the other way; inactive = no such curve, though single readings can be large or run the other way. Not all results are given here.

Molecular target: Cytochrome P450 2C9 (Homo sapiens) (UniProt P11712)
Assay: Cytochrome panel assay with activity outcomes
Conditions: recombinant CYP, pro-luciferin dealkylation, luminescence, p450-cyp2c9; series mostly up to 57.1 µM; activity, negative = inhibition: at the top concentration
% is scaled to controls: 0 for no effect and ±100 for the full control effect.

Chain of Cytochrome P450 2C9 (Homo sapiens) (P11712 whole entry, looked up): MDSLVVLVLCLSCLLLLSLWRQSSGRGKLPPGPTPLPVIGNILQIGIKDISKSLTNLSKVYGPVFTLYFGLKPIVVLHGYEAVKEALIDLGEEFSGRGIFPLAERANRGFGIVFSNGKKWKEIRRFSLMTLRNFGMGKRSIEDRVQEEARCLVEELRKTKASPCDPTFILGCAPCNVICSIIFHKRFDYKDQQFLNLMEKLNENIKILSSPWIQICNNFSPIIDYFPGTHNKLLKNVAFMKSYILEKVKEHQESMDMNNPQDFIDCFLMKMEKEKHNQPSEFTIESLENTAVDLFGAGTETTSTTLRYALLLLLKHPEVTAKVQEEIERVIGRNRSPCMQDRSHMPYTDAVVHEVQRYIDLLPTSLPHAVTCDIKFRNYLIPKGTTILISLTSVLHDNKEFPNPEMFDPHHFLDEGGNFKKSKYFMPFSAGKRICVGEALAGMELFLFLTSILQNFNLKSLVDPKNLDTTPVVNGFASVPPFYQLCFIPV

SMILES | activity, negative = inhibition | AC50
COc1ccc(CNc2ncnc3ccc(-c4cccc(NS(C)(=O)=O)c4)cc23)c(OC)c1 |  | 0.501 µM (active)
COc1ccc(NC(=O)N2CC[C@@]3(CCCN(C(=O)c4cccc(F)c4)C3)C2)cc1 | -7.57% (inactive) | 
O=C(C1CCC(=O)N1Cc1ccccc1Cl)N1CCN(c2cccc(Cl)c2)CC1 (stereo not drawn) |  | 15.8 µM (active)
CCOC(=O)c1c(N2C(=O)Nc3cc(Cl)c(Cl)cc3N2O)sc2c1CCCCC2 |  | 3.55 µM (active)
Clc1ccc(CSc2ncnc3c2ncn3[C@@H]2CCCCO2)cc1 | -17.8% [at 11.4 µM] (inactive) | 
NC(=O)c1ncn([C@@H]2O[C@@H](CO)[C@@H](O)[C@H]2O)c1O | -6.99% (inactive) | 
COC(=O)[C@@]1(Cc2ccc(OC)cc2)[C@H]2c3cc(C(=O)N(C)C)[nH]c3C[C@H]2CN1C(=O)c1ccccc1 |  | 3.98 µM (active)
COc1ccc(N2CCN(C(=N)/C(C(C)=O)=C(\C)O)CC2)cc1 | -13.8% (inactive) | 
CCCC(C(=O)OCCN(CC)CC)(c1ccccc1)c1ccccc1 | -47.9% [at 25.6 µM] (inactive) | 
c1ccc(Nc2nc(-c3cccnc3)nc3ccccc23)cc1 | -0.938% [at 2.29 µM] (inactive) | 
CCCc1nnc(SCC(=O)N2C(C)CCCC2C)n1CCCOC (stereo not drawn) | -13.8% (inactive) | 
CCOC(=O)N1CCC(NC(=O)CCC(=O)N2CCOc3ccccc32)CC1 | -15.9% (inactive) | 
COc1cccc(Cn2c(=O)c(-c3cc(F)cc(F)c3)nc3cnc(N(C)C)nc32)c1 | -2.46% (inactive) | 
Cc1ccc(C(N)=Nc2ccccc2)cc1 | 3.59% [at 11.4 µM] (inactive) | 
Cn1c(=O)c2[nH]c(CCCc3ccc([N+](=O)[O-])cc3)nc2n(C)c1=O | 1.93% [at 11.4 µM] (inactive) | 
COc1ccc(NC(=O)N2CC3(CCN(S(C)(=O)=O)CC3)C2)cc1 |  | inactive
O=C(COC(=O)c1cccnc1Nc1cccc(C(F)(F)F)c1)NCc1ccc2c(c1)OCO2 |  | 3.55 µM (active)
CC(C)=NO[C@@H](C)CN1CCCCc2nc(C)c(C)cc21 | 19.8% [at 11.4 µM] (inactive) | 
CCOc1cc(NC(=S)Nc2ccccc2)c(OCC)cc1NC(=O)c1ccc(OC)cc1 |  | 1.78 µM (active)
CS(=O)(=O)N1CCC2(CCCN(C(=O)Nc3cccc(C#N)c3)C2)CC1 | -4.46% (inactive) | 
CCSc1nnc(-c2ccc(Cl)cc2)c2ccccc12 |  | 2 µM (active)
O=C(O)C[C@@H](C(=O)O)C1c2ccccc2-c2ccccc21 | -12.1% [at 11.4 µM] (inactive) | 
O=C(c1cnccn1)N1CCC2(CCCN(c3ccccn3)C2)CC1 | -3.22% (inactive) | 
CN1CCN(CN2C(=O)C3C4C=CC(C3C2=O)C2C3C(=O)N(CN5CCN(C)CC5)C(=O)C3C42)CC1 (stereo not drawn) | -2.91% [at 11.4 µM] (inactive) | 
Cc1ccc(Cc2cnc(NC(=O)c3cccs3)s2)cc1 |  | 8.91 µM (active)
CN(C)c1ccc(-c2cncnc2NCCN2CCOCC2)cc1 | 1.82% [at 2.29 µM] (inactive) | 
